14-3-3 Bad inh: disrupts binding of bovine 14-3-3 zeta to phospho-Bad peptide. P63103. AID 781. TR-FRET 14-3-3zeta/Dy647-pBad peptide displacement, 1 h. actives 0.71% (n = 220,000). inhibition, % at 21.7 µM;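 active means inhibition above about 70%, limit read from the data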;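 further: 0% = full 14-3-3 plus peptide FRET controls and 100% = background without 14-3-3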
Target sequence (P63103 whole entry, looked up): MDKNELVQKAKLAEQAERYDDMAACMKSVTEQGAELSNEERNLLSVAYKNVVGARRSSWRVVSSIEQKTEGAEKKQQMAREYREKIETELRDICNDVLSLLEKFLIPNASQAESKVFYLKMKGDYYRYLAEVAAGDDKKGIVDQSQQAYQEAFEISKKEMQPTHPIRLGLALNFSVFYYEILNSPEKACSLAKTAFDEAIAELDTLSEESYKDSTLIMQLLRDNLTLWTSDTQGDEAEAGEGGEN
Efa HMGR inh: inhibitors of class II HMG-CoA reductase from Enterococcus faecalis. actives 0.41% (n = 190,000). inhibition, % at 10 µM. AID 1066. purified E. faecalis HMGR, NADPH absorbance 340 nm kinetic;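 active means inhibition above a set limit, the median over all tested compounds plus 3 SD, cut at about 9.5% in these data; inconclusive means no clear call, values can overlap the other calls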;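 further: enzyme runs in reverse so mevalonate oxidation gives rising NADPH absorbance; 0% = complete reaction with DMSO and 100% = background rate lacking mevalonate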
p47phox inh: inhibitors of human p47phox binding; P14598; p47phox/p22phox peptide binding, fluorescence polarization, 2 h; inhibition, % at 24.7 µM; actives 0.53% (n = 220,000);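 active means inhibition above about 30%, limit read from the data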;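 further: 0% = p47phox with labelled peptide and 100% = labelled peptide alone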
Target sequence (P14598 whole entry, looked up): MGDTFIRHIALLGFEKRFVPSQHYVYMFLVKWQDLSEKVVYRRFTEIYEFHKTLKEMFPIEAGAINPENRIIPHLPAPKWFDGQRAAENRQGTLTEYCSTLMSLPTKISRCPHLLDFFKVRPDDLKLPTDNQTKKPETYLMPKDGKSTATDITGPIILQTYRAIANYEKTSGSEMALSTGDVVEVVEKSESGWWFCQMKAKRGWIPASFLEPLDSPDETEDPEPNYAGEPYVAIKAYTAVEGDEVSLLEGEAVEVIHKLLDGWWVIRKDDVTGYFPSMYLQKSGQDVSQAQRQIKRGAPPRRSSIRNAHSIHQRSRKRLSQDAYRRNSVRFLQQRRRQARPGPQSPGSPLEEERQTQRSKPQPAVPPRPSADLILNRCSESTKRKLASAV
dFosB act-1: mouse delta FosB homodimer activation; P13346; purified delta FosB, TAMRA-CDK5 oligo fluorescence polarization; percent of positive-control signal above neutral wells; activation, % at 25 µM; actives 0.99% (n = 340,000);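 active means mean activation above about 17%, with every replicate also reaching it, limit read from the data, passing the limit was not always enough; inconclusive means only one of the two conditions met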
dFosB act-2: delta FosB (mouse) homodimer activation; purified delta FosB, TAMRA-CDK5 oligo fluorescence polarization; normalised: neutral wells 0, positive control 100; activation, % at 24.9 µM; 2,400 tested, under 10 active; shares compounds with dFosB act-1;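 active means highest replicate activation at or above 34% and every replicate reaching that threshold; inconclusive means meets only one of the two criteria; inactive means meets neither criterion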;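 further: higher polarization means more probe DNA bound by delta FosB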
The depositor's hits bear a star; u = inconclusive; x = no result shown. Only some compounds are listed: those with a hit (about 1.9% of all), similar ones and a draw of the others.

SMILES	14-3-3 Bad inh	Efa HMGR inh	p47phox inh	dFosB act-1	dFosB act-2
Cc1ccc(NC(=O)[C@H](Cc2c[nH]c3ccccc23)NC(=O)[C@@H]2Cc3ccccc3CN2)c(C)c1	x	x	x	34*	4
Cn1ncc2c(Nc3ccc(O)cc3)nc(Cl)nc21	-9	x	-2	-6	x
Cc1cc(-c2csc(N)n2)c(C)n1-c1ccc(Cl)c(Cl)c1	7	-6	-27	-1	x
O=C(Cc1ccccc1)N(c1ccc(F)cc1)C1C=CS(=O)(=O)C1 (stereo not drawn)	3	0	5	0	x
CCOc1ccc(/C=N/N2C(=O)C(CC(=O)Nc3ccc(F)cc3F)SC2=NC)cc1OC (stereo not drawn)	23	-8	5	26*	0
CN1CCN(c2ccc(-c3cccc(NC(=O)COc4ccc(Cl)cc4Cl)c3)nn2)CC1	x	x	x	28*	1
O=C1[C@H](Oc2ccccc2)[C@@H](c2ccccc2)N1c1ccncc1	x	x	x	18*	2
Cc1nn(C)cc1C(C(=O)NC1CCCCC1)N(CCc1ccccc1)C(=O)c1cnccn1 (stereo not drawn)	-6	-1	-1	-1	x
CN(C)CCCN(C(=O)c1cc(-c2cccs2)nc2ccccc12)c1nc2ccc(F)cc2s1	x	x	x	28*	5
COc1ccc(NC(=O)C2CCCN(S(=O)(=O)c3ccc4[nH]c(=O)ccc4c3)C2)cc1 (stereo not drawn)	x	x	x	17*	2
CC(C)(C)NC(=O)Nc1ccc(Br)cc1	0	-3	-2	-17	x
CCc1ccc(NC(=O)Cn2nnc(C(=O)NCCc3ccc(OC)c(OC)c3)c2N)cc1	x	x	x	83*	1
COc1ccc(C(=O)NC2CCN(C(=S)Nc3cccc(C)c3C)CC2)cc1	-1	2	-8	-1	x
O=C(Nc1ccccc1-c1nc2ccccc2[nH]1)c1ccc(N2C(=O)CCC2=O)cc1	30	2	-14	3	x
COc1ccc(OC)c(NC(=O)CSc2nc3ccccc3c(=O)n2CC2CCCO2)c1 (stereo not drawn)	x	x	x	-13	x
CCc1cccc(OCC(=O)Nc2cc(Cl)ccc2-n2cncn2)c1	x	x	x	-13	x
CCOc1ccccc1-c1nc(-c2ccc(NC(=O)Cc3ccc(OC)cc3)cc2)no1	32	0	-8	25*	0
O=C(COc1ccccc1Cl)Nc1ccc(NC(=O)c2ccco2)cc1	x	x	x	21*	7
COc1ccc(NC(=O)Cn2nnc(C(=O)NCCc3ccccc3)c2N)cc1	6	-6	-1	29*	-2
O=C(COc1ccccc1Cl)Nc1cc(Cl)ccc1O	-10	-9	-92	22*	-1
CN1/C(=C\C(=O)c2ccco2)C(C)(C)c2ccccc21	-11	1	-39	24*	0
Cc1ccc(C)n1CCN1CCN(CC(=O)Nc2cc(C(F)(F)F)ccc2Cl)CC1	-4	-4	-25	x	x
CCCSc1nc2c(c(=O)[nH]c(=O)n2C)n1Cc1ccccc1	x	x	x	-5	x
NS(=O)(=O)c1ccc(CCNC(=O)c2ccc(NC3=NC4CS(=O)(=O)CC4S3)cc2)cc1 (stereo not drawn)	x	x	x	18*	5
CCOC(=O)c1cc(C#N)c(SCC(=O)O)[nH]c1=O	30	0	3	0	x
SMILES	14-3-3 Bad inh	Efa HMGR inh	p47phox inh	dFosB act-1	dFosB act-2
NS(=O)(=O)c1ccc(CCNC(=O)c2cc(-c3ccccn3)nc3ccc(Br)cc23)cc1	-2	-1	-29	32*	-6
O=c1oc2cc(O)c(Cl)cc2c2ccccc12	-24	-4	-7	7	x
COC(=O)c1ccc(Cn2cc(/C=C\[N+](=O)[O-])c3ccccc32)o1	x	x	x	-5	x
COc1cccc2c1[C@@H]1CN(CCCCn3c(=O)[nH]c4c(sc5ncc(-c6ccccc6)nc54)c3=O)C[C@@H]1CO2	x	x	x	40*	0
O=C(Nc1cccnc1Cl)c1cc(-c2ccc(F)cc2)on1	x	x	x	84*	1
COc1cc(/C=C(\C#N)c2nc3ccccc3[nH]2)ccc1OC(=O)c1ccco1	-21	1	-28	27*	4
CS(=O)(=O)c1ccc2nc(NC(=O)c3cc(-c4ccccc4)nn3-c3ccccc3)sc2c1	-29	0	-66	29*	7
CN1CCN(S(=O)(=O)c2ccc(Sc3nc4ccccc4[nH]3)c3nsnc23)CC1	0	-5	-10	40*	-8
Cc1cc(C)c(N(C(=O)CN2C(=O)c3ccccc3S2(=O)=O)C(C(=O)NCC2CCCO2)c2ccc(F)cc2)c(C)c1 (stereo not drawn)	-24	-4	-6	-3	x
OCCC1CN(Cc2cnc(-c3ccccc3)s2)CCN1Cc1ccccc1 (stereo not drawn)	-14	0	3	-2	x
O=C(NNC(=O)c1cc2ccccc2cc1O)Nc1ccc(F)cc1F	x	x	x	30*	-10
Cc1cc(C)c2nc3nc(C)c(C)cc3c(N)c2c1	-1	-3	35*	26*	2
O=C(NCC(NS(=O)(=O)OCC(Cl)(Cl)Cl)c1ccccc1)C(F)(F)F (stereo not drawn)	x	x	x	2	x
O=C(CN1C(=O)C2CC=CCC2C1=O)Nc1nnc(SCc2c(Cl)cccc2Cl)s1 (stereo not drawn)	-9	-1	-17	39*	-6
NC(=O)CC(NC(=O)c1ccc(Br)cc1)c1ccc(NCc2ccc(F)c(F)c2)c([N+](=O)[O-])c1 (stereo not drawn)	-1	x	-5	9	x
O=C(Cn1cnc2c(nnn2-c2ccccc2)c1=O)NCc1ccc(F)cc1	14	2	0	19*	4
COc1ccc(-c2nnc(SCc3ncc(-c4ccccc4)o3)o2)cc1	8	-2	-1	-2	x
COc1ccc(NC(=O)Nc2ccc3c(c2)C(=O)N([C@H](C)CO)C[C@H](C)[C@@H](CN(C)C(=O)NC2CCCCC2)O3)cc1	x	x	x	-13	x
CC(C)Cn1c(O)c(N=NC(=O)c2cccc(S(=O)(=O)N3CCCCC3)c2)c2ccccc21	5	-2	2	-9	x
COc1cc2ccccc2cc1C(=O)N(CCN(C)C)c1nc2c(F)cc(F)cc2s1	x	x	x	35*	6
Cc1cccc(NC(=O)CN2C(=O)/C(=C3\SC(=S)N(CC4CCCO4)C3=O)c3ccccc32)c1 (stereo not drawn)	x	x	x	0	x
COc1ccc(/C=N\NC(=O)c2cccc([N+](=O)[O-])c2)cc1Cn1cc([N+](=O)[O-])cn1	3	-1	-1	x	x
CCOC(=O)C1CCN(C(=O)CCNS(=O)(=O)c2ccc(C)cc2)CC1	x	x	x	-4	x
NC(=O)c1nsc(C(=O)N(c2ccccc2F)C(C(=O)NCc2ccc(F)cc2)c2ccc(O)cc2)c1N (stereo not drawn)	x	x	x	44*	5
COc1ccc(OC)c2sc(N(CCCN(C)C)C(=O)CCS(=O)(=O)c3ccccc3)nc12	x	x	x	-4	x
COCCNC(=O)c1onc(CSc2ccccc2C)c1C(=O)O	29	-4	-5	5	x
COc1ccc(N(CC(=O)N/N=C/c2ccccc2OC)S(=O)(=O)c2ccccc2)cc1	x	x	x	-3	x
CC(=O)c1cccc(NC(=O)c2cc(-c3ccc(F)cc3)on2)c1	23	-3	-20	25*	1
CCCC(C)NC(=O)c1cc(S(=O)(=O)N2CCCCCC2)ccc1OC (stereo not drawn)	x	x	x	-9	x

Screening results: PubChem BioAssay, several laboratories
